This is part of a sample that, as a whole, favours compounds with a hit. Of some 83,000 tested, about 20% had one in any assay.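 Cell lines were cultured in 96-well plates, exposed to a single compound concentration, and assessed for percent growth 48 hours later.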 Activity calls are given as the source filed them. Rule for the calls: active = growth percent below 10; inactive = the rest.
Tests used:
Test in all cases: NCI-60 one-dose screen, 48 h (100 = growth as untreated, 0 = no growth, -100 = all killed)
Settings in all cases: 10 µM unless noted
T-47D breast = system: T-47D breast
BT-549 breast = system: BT-549 breast
MDA-MB-435 melanoma = system: MDA-MB-435 melanoma
SW-620 colon = system: SW-620 colon
MCF7 breast = system: MCF7 breast
HCT-116 colon = system: HCT-116 colon
HCC-2998 colon = system: HCC-2998 colon
KM12 colon = system: KM12 colon

Measured: growth

COc1c(O)cc2c(c1CC=C(C)C)OC(=O)c1c(cc(O)c(CC=C(C)C)c1O)O2
inactive: T-47D breast 49.3% | BT-549 breast 78.2% | MDA-MB-435 melanoma 60.3% | SW-620 colon 27.3% | MCF7 breast 10.6% | HCT-116 colon 26.8% | HCC-2998 colon 24.5%
active: KM12 colon 7.76%

Cc1ncc(C(=O)Nc2ccc(CN3CCN(C)CC3)c(C(F)(F)F)c2)cc1C#Cc1cncc2ncccc12
inactive: T-47D breast 83.7% | BT-549 breast 85.4% | MDA-MB-435 melanoma 36.9% | SW-620 colon 59.6% | MCF7 breast 71.9% | HCT-116 colon 42.2% | HCC-2998 colon 74.5% | KM12 colon 13.6%

C#C[C@]1(O)CCC2C3CCc4cc(O)ccc4C3CC[C@@]21C (stereo not given in full)
inactive: T-47D breast 50.3% | BT-549 breast 36.8% | SW-620 colon 21.2% | MCF7 breast 34.1% | HCT-116 colon 19% | HCC-2998 colon 61% | KM12 colon 21.9%
active: MDA-MB-435 melanoma -5.44%

CCOC(=O)Nc1cc(-c2ccc(C)c(NS(C)(=O)=O)c2)nn2c(C)nnc12
active: MDA-MB-435 melanoma 9.2% | HCC-2998 colon -58%
inactive: T-47D breast 23.3% | BT-549 breast 49.5% | SW-620 colon 30.2% | MCF7 breast 13% | HCT-116 colon 15.6% | KM12 colon 12.2%

O=C(CN1CCN(c2ccc(Cl)cc2)CC1)N1CCN(c2nnc(-c3ccccc3)c(-c3ccccc3)n2)CC1
inactive: T-47D breast 19.7% | BT-549 breast 44.9% | MDA-MB-435 melanoma 48.8% | SW-620 colon 46.9% | MCF7 breast 20.9% | HCT-116 colon 16.7% | HCC-2998 colon 56.9% | KM12 colon 36.6%

CN(C)CCC(=O)Nc1ccc(-n2cc(-c3cccc(NC(=S)Nc4cccc(-c5cn(-c6ccc(NC(=O)CCN(C)C)cc6)nn5)c4)c3)nn2)cc1
inactive: T-47D breast 69.1% | BT-549 breast 81.6% | MDA-MB-435 melanoma 110% | SW-620 colon 17.4% | HCT-116 colon 26.7% | HCC-2998 colon 101% | KM12 colon 56.3%
active: MCF7 breast 5.07%

O=C(Nc1nc2c(C(F)(F)F)cccc2s1)c1cc(Cl)ccc1O
inactive: SW-620 colon 12.2% | HCC-2998 colon 19.3% | KM12 colon 10.5%
active: T-47D breast -1.67% | BT-549 breast -13.4% | MDA-MB-435 melanoma 5.71% | MCF7 breast 7.63% | HCT-116 colon -1.3%

O=C(/C=C/c1c(-c2ccccc2)[nH]c2ccccc12)S(=O)(=O)c1ccccc1
active: MDA-MB-435 melanoma 9.36%
inactive: T-47D breast 29.4% | BT-549 breast 87.9% | SW-620 colon 39.8% | MCF7 breast 43.3% | HCT-116 colon 46.1% | HCC-2998 colon 60.7% | KM12 colon 36.3%

C/C(=C\CCc1ccoc1)CC/C=C(\C)CCCNc1ccc(F)cc1
inactive: T-47D breast 77.8% | BT-549 breast 97.1% | MDA-MB-435 melanoma 99.2% | SW-620 colon 90.6% | MCF7 breast 92.8% | HCT-116 colon 85.2% | HCC-2998 colon 111% | KM12 colon 96.3%

O=[N+]([O-])c1cc([N+](=O)[O-])c(N2CCCC2)cc1NN=C(c1ccc(O)cc1)c1ccc(O)cc1
active: T-47D breast -7.05% | MCF7 breast 9.54% | HCT-116 colon 8% | HCC-2998 colon 4.45%
inactive: BT-549 breast 86.6% | MDA-MB-435 melanoma 76.1% | SW-620 colon 107% | KM12 colon 85.7%

CCSc1nc(-c2ccco2)n2nc(-c3ccco3)cc2n1
inactive: T-47D breast 22.9% | BT-549 breast 107% | MDA-MB-435 melanoma 111% | SW-620 colon 95.5% | MCF7 breast 22.6% | HCT-116 colon 93.4% | HCC-2998 colon 83.7% | KM12 colon 63.8%

CC(C)OP(=O)(OC(C)C)c1ncc(-c2ccc(C(F)(F)F)cc2)c(NC2CCCCCC2)n1
active: T-47D breast -13.8% [33.3 µM] | BT-549 breast -95% [33.3 µM] | MDA-MB-435 melanoma -75.2% [33.3 µM] | SW-620 colon -52.7% [33.3 µM] | MCF7 breast 0.217% [33.3 µM] | HCT-116 colon -93.4% [33.3 µM] | HCC-2998 colon -87.6% [33.3 µM] | KM12 colon -95.8% [33.3 µM]

CC(=O)O[C@H]1CC[C@@]2(C)C(=CC[C@@H]3[C@@H]2CC[C@]2(C)C(c4cccnc4)=CC[C@@H]32)C1
inactive: T-47D breast 47.2% | BT-549 breast 63.4% | MDA-MB-435 melanoma 34.5% | SW-620 colon 76.4% | MCF7 breast 46% | HCT-116 colon 54.1% | HCC-2998 colon 65.1% | KM12 colon 53.7%

N#Cc1c(-c2ccccc2)cc(-c2ccccc2)n(CCCCC(=O)O)c1=O
inactive: T-47D breast 103% | BT-549 breast 91% | MDA-MB-435 melanoma 59.4% | SW-620 colon 90.9% | MCF7 breast 78.2% | HCT-116 colon 93.3% | HCC-2998 colon 95.6% | KM12 colon 79.7%

CC(C)CNc1nc(N=[N+]=[N-])nc(NCC(C)C)n1
inactive: T-47D breast 48.6% [100 µM] | BT-549 breast 56.9% [100 µM] | MDA-MB-435 melanoma 55.6% [100 µM] | SW-620 colon 81.9% [100 µM] | MCF7 breast 52.4% [100 µM] | HCT-116 colon 42.9% [100 µM] | HCC-2998 colon 79.4% [100 µM] | KM12 colon 53.6% [100 µM]

COc1ccc2nc(N/N=C(\C)c3ccccn3)cc(C)c2c1
active: T-47D breast 0.953% | BT-549 breast -87.8% | MDA-MB-435 melanoma -94.9% | SW-620 colon -68% | MCF7 breast -74.6% | HCT-116 colon -68.7% | HCC-2998 colon -68.3% | KM12 colon -35.7%

COc1ccc2[nH]c(=O)c(CNc3ccc(Nc4nccc(-c5ccc(Cl)cc5)n4)cc3)cc2c1
inactive: T-47D breast 65.9% | BT-549 breast 104% | MDA-MB-435 melanoma 104% | SW-620 colon 105% | MCF7 breast 71.8% | HCT-116 colon 91.1% | HCC-2998 colon 106% | KM12 colon 85.4%

Cc1cn(C(C=O)OC(C=O)CO)c(=O)[nH]c1=O (stereo not given)
inactive: T-47D breast 99.6% | BT-549 breast 107% | MDA-MB-435 melanoma 106% | SW-620 colon 105% | MCF7 breast 95.1% | HCT-116 colon 103% | HCC-2998 colon 119% | KM12 colon 103%

CCNCCCn1c2c(c3ccc(F)cc3c1=O)C(=O)c1cc(OC)cnc1-2
active: T-47D breast -10.8% | BT-549 breast -22.7% | MDA-MB-435 melanoma 1.77% | SW-620 colon -16.1% | MCF7 breast -4.74% | HCT-116 colon -62.1% | HCC-2998 colon -56.1% | KM12 colon 1.84%

CC[n+]1c(/C=C/c2ccc(N3CCCC3)cc2)cccc1/C=C/c1ccc(N2CCCC2)cc1
active: T-47D breast -61% | BT-549 breast -89.7% | MDA-MB-435 melanoma -70.7% | SW-620 colon -88.1% | MCF7 breast -85.5% | HCT-116 colon -54.7% | HCC-2998 colon -82.5% | KM12 colon -81.5%

C=C1CCC2C3(C)COC(c4ccccc4)OC3CCC2(C)C1C/C=C1/C(=O)OCC1OC(C)=O (stereo not given)
inactive: T-47D breast 71.1% | BT-549 breast 103% | MDA-MB-435 melanoma 88.6% | SW-620 colon 41.4% | MCF7 breast 24.9% | HCT-116 colon 24.9% | HCC-2998 colon 107% | KM12 colon 84.4%

C/C(=C\CCc1ccoc1)CC/C=C(\C)CCCC1COC(=O)C1 (stereo not given)
inactive: T-47D breast 87.7% | BT-549 breast 108% | MDA-MB-435 melanoma 88.8% | SW-620 colon 103% | MCF7 breast 90.6% | HCT-116 colon 98.2% | HCC-2998 colon 107% | KM12 colon 93.3%

O=C1Nc2ccc(C(=O)O)c(O)c2C1=O
inactive: T-47D breast 106% | BT-549 breast 106% | MDA-MB-435 melanoma 106% | SW-620 colon 104% | MCF7 breast 104% | HCT-116 colon 108% | HCC-2998 colon 117% | KM12 colon 106%

CC(=O)OC1Oc2cc(C)c(C)cc2-c2oc(=O)c(-c3ccccc3)cc21 (stereo not given)
active: MDA-MB-435 melanoma -19.6% | KM12 colon 7.26%
inactive: T-47D breast 43.8% | BT-549 breast 24.9% | SW-620 colon 16.3% | MCF7 breast 10.9% | HCT-116 colon 14% | HCC-2998 colon 41.4%

COc1ccc(N2CCN(CC(=O)N3CCN(c4nnc(-c5ccc(Cl)cc5)c(-c5ccc(Cl)cc5)n4)CC3)CC2)cc1
inactive: T-47D breast 31.6% | BT-549 breast 66.1% | MDA-MB-435 melanoma 57.5% | SW-620 colon 69.2% | MCF7 breast 37.3% | HCT-116 colon 29.2% | HCC-2998 colon 51% | KM12 colon 44.7%

Cc1ccc(-c2csc(N)n2)cc1
inactive: T-47D breast 92.9% | BT-549 breast 93% | MDA-MB-435 melanoma 106% | SW-620 colon 105% | MCF7 breast 106% | HCT-116 colon 99.9% | HCC-2998 colon 98.7% | KM12 colon 106%

BrC1CC(Br)c2c1c1c(c3c2C(Br)CC3Br)C(Br)CC1Br (stereo not given)
inactive: T-47D breast 91.8% | BT-549 breast 125% | MDA-MB-435 melanoma 103% | SW-620 colon 83% | MCF7 breast 49.6% | HCT-116 colon 80.9% | HCC-2998 colon 87.5% | KM12 colon 129%

CC1=C([Se]CC(OC(=O)[C@@H](CSSC(C)(C)C)NC(=O)C(C)(C)C)C(=O)NCCCCCC(=O)OCc2ccccc2)C(=O)c2ccccc2C1=O (stereo not given in full)
active: BT-549 breast -64.2% | SW-620 colon 9.84% | HCT-116 colon -18% | HCC-2998 colon -63.9% | KM12 colon 6.76%
inactive: T-47D breast 17.9% | MDA-MB-435 melanoma 14.2% | MCF7 breast 30.3%

CC(=O)N1N=C(c2ccc(Nc3nc(NCCO)nc(NCCO)n3)cc2)CC1c1ccc(Cl)cc1 (stereo not given)
inactive: T-47D breast 66.2% | BT-549 breast 87.9% | MDA-MB-435 melanoma 101% | SW-620 colon 107% | MCF7 breast 90.5% | HCT-116 colon 83.4% | HCC-2998 colon 102% | KM12 colon 100%

COc1ccc(C2=NN(C(C)=O)C(c3c(C)nn(-c4ccccc4)c3N3CCOCC3)C2)cc1 (stereo not given)
inactive: T-47D breast 93.3% | BT-549 breast 77% | MDA-MB-435 melanoma 97.2% | SW-620 colon 96.6% | MCF7 breast 91.7% | HCT-116 colon 82.3% | HCC-2998 colon 102% | KM12 colon 100%
